The list is a sample of the results.
aSyn 5UTR act – Activators via SNCA 5'UTR binding, MLPCN; alpha-synuclein 5'UTR reporter, activators screen; activity score, % (tested at 7.5 µM), hits read low; 300,000 tested, 7.1% active; AID 1814, 2009; in the data active = activity score below about -60%
Starred values were filed as active, the others as inactive.

What do the screens show for `Cc1cc(NC(=O)COc2cccc3cccnc23)no1`?
aSyn 5UTR act: -96*

What do the screens show for `O=C(c1ccc(F)cc1)n1ccc(-c2cnc(-c3ccccc3)s2)n1`?
aSyn 5UTR act: -124*

How did O=C(Nc1ncccc1O)c1ccc(Oc2ccccc2)cc1 do in these assays?
aSyn 5UTR act: -198*

Results for Cc1cc(C)nc(SC/C=C/c2ccccc2)n1 ?
aSyn 5UTR act: -89*

Results for COc1ccc(-c2nc(CN3CCN(c4cc(C)nc(C)c4)CC3)c(C)o2)c2ccccc12 ?
aSyn 5UTR act: 68

How did CCN(CC)CCCC(C)NC(=O)c1c(NC(=O)c2ccccc2)sc2c1CCCC2 (stereo not drawn) do in these assays?
aSyn 5UTR act: -79*

What do the screens show for `Cn1cc(NC(=O)OCc2ccc(Cl)cc2)c(C(F)(F)F)n1`?
aSyn 5UTR act: -109*

How did O=C(c1cc(-c2ccc(Br)cc2)on1)N1CCCCCC1 do in these assays?
aSyn 5UTR act: -145*

What do the screens show for `O=C(CNC(=O)c1ccccc1Br)N/N=C/c1cc(Br)ccc1O`?
aSyn 5UTR act: 70

How did Cn1cnnc1SCC(=O)c1ccc2c(c1)CCCC2 do in these assays?
aSyn 5UTR act: -71*

What do the screens show for `CCn1nc(C)c(/C=N/NC(=O)c2ccoc2C)c1C`?
aSyn 5UTR act: -112*

What do the screens show for `O=C(Nc1nccs1)c1sc2cc(Cl)ccc2c1Cl`?
aSyn 5UTR act: -115*

How did N=C(N)SCc1ccc(Cl)cc1Cl do in these assays?
aSyn 5UTR act: -71*

How did Cn1c(CN2CCCCC2)nc2cc(NC(=O)c3cccc(Br)c3)ccc21 do in these assays?
aSyn 5UTR act: -99*

How did CCOC(=O)C1(CCCc2ccccc2)CCN(Cc2cnc(C)s2)CC1 do in these assays?
aSyn 5UTR act: -63*

Results for COc1c(C(=O)Nc2ccc(Br)cn2)ccc2ccccc12 ?
aSyn 5UTR act: -167*

What do the screens show for `Cc1nn(-c2nnc(NC3CCCCC3)nn2)c(C)c1Br`?
aSyn 5UTR act: -165*

What do the screens show for `Cn1c(=Nc2ccccc2)sc2ccccc21`?
aSyn 5UTR act: -77*

Results for FC(F)(F)c1cnc(-c2cnc(-c3cccnc3)nc2)c(Cl)c1 ?
aSyn 5UTR act: -124*

Results for C/C(=N\Nc1cccc([N+](=O)[O-])c1)c1ccccc1O ?
aSyn 5UTR act: -166*

What do the screens show for `COc1ccc(C=C2c3ccccc3C(=O)c3ccccc32)c(OC)c1`?
aSyn 5UTR act: 98

How did CSc1nnc2c(n1)OC(C)N(C(=O)c1ccccc1)c1ccccc1-2 (stereo not drawn) do in these assays?
aSyn 5UTR act: -65*

What do the screens show for `COc1ccccc1C(=O)O/N=C(\N)c1ccccc1Cl`?
aSyn 5UTR act: -139*

How did CCOc1ccc(C(=O)NC(Cc2ccccc2)C(=O)OC)cc1 (stereo not drawn) do in these assays?
aSyn 5UTR act: -104*

What do the screens show for `O=C(Nc1ccc2nc3n(c(=O)c2c1)CCCC3)c1cccc([N+](=O)[O-])c1`?
aSyn 5UTR act: -103*

Results for CCC(=O)Oc1ccc(NC(=O)CSCc2ccccc2)cc1 ?
aSyn 5UTR act: -106*

Results for Cc1ccc(-c2nc3c(=O)n(C)c4ccccc4c3o2)cc1 ?
aSyn 5UTR act: -72*

How did Cc1cccc(NC(=S)NNC(=O)c2ccc3c(c2)OCO3)c1 do in these assays?
aSyn 5UTR act: -211*

How did CN(C)/C=C1\N=C(c2ccc(Cl)cc2Cl)OC1=O do in these assays?
aSyn 5UTR act: -149*

Results for CCOc1ccc2nc(SCC)[nH]c2c1 ?
aSyn 5UTR act: -118*

What do the screens show for `Cc1ccc(NC(=S)N2CCCCCC2)cc1`?
aSyn 5UTR act: -94*

Results for O=C(CCN1C(=O)/C(=C/C=C/c2ccccc2)SC1=S)Nc1nc2ccccc2s1 ?
aSyn 5UTR act: -62*

Results for COc1ccc(C(=O)/C=C/Nc2cccc(O)c2)cc1 ?
aSyn 5UTR act: -94*

Results for O=[N+]([O-])c1ccc2nc(-c3ccccc3)n(OCc3ccc(Cl)cc3)c2c1 ?
aSyn 5UTR act: -87*

What do the screens show for `O=C(CSCc1ccccc1Cl)N1CCN(c2ccccn2)CC1`?
aSyn 5UTR act: -82*

Results for CC1CCCN(c2ccc(C(=O)NCC3CCCO3)cn2)C1 (stereo not drawn) ?
aSyn 5UTR act: -88*

How did Cc1cc(NC(=O)c2ccccc2)ncc1NC(=O)c1ccco1 do in these assays?
aSyn 5UTR act: -115*

Results for CC1CCN(CCc2nc3cc(NC(=O)Nc4ccccc4)ccc3n2C)CC1 ?
aSyn 5UTR act: -84*

How did O=c1c2c(nc3cc(-c4ccc(Cl)cc4)[nH]n13)CCS2 do in these assays?
aSyn 5UTR act: -132*

How did COc1ccc(/C=N/Nc2cc(C)nc3ccccc23)cc1 do in these assays?
aSyn 5UTR act: -85*

What do the screens show for `O=C(c1cc2ccccc2oc1=O)N1CCN(c2ncccn2)CC1`?
aSyn 5UTR act: -92*

Results for COc1ccc(C(=O)NOCc2ccccc2)cc1 ?
aSyn 5UTR act: -74*

How did O=C(Nc1ccccc1)Nc1cccc2nsnc12 do in these assays?
aSyn 5UTR act: -272*
